Experimental findings from PubChem BioAssay (NCATS) are described below.

SMILES strings stand for the structures. Records with an inconclusive call do not appear. A number with no mark means an inactive call. Active and inactive are the calls of the source. The call rests on the fitted dose curve; in most records, active means well fitted cell-killing curve with a large enough effect; inconclusive means small, poorly fitted or top-dose-only effect, or effect the other way; inactive means no such curve, though single readings can be large or run the other way.
Potency means the concentration at half of the fitted maximal effect.

A short description of this assay: Quantitative High-Throughput drug screen in 47 multiple myeloma cell lines against the NCATS MIPE library collection: SKMM1_PLB cell viability assay (AID 1919863). Further: nearly all actives have a fitted effect of over 35% in size. On viability: series mostly up to about 46 µM. The note with it: SKMM1 myeloma viability, CellTiter-Glo ATP, 48 h; viability: hits give low values. The text has this:
PI: Beverly A. Mock Ph.D.
Laboratory of Cancer Biology and Genetics,
Center for Cancer Research, National Cancer Institute,
National Institute of Health, Bethesda, Maryland
Drug resistance and disease progression are common in multiple myeloma (MM) patients, underscoring the need for new therapeutic combinations. […] We hypothesized that effective combinations would reduce MYC expression and enhance p16 activity. […] These preclinical data identify potentially useful drug combinations for evaluation in drug-resistant MM and reveal potential mechanisms of combined drug sensitivity.
Described herein is the primary MIPE qHTS used to cherrypick compounds. Validated compounds were then further tested for potential synergistic activiy.
[1] Peat TJ, Gaikwad SM, Dubois W, Gyabaah-Kessie N, Zhang S, Gorjifard S, Phyo Z, Andres M, Hughitt VK, Simpson RM, Miller MA, Girvin AT, Taylor A, Williams D, D'Antonio N, Zhang Y, Rajagopalan A, Flietner E, Wilson K, Zhang X, Shinn P, Klumpp-Thomas C, McKnight C, Itkin Z, Chen L, Kazandijian D, Zhang J, Michalowski AM, Simmons JK, Keats J, Thomas CJ, Mock BA. Drug combinations identified by high-throughput screening promote cell cycle transition and upregulate Smad pathways in myeloma. Cancer Lett. 2023 Aug 1;568:216284. doi: 10.1016/j.canlet.2023.216284. Epub 2023 Jun 24. PMID: 37356470; PMCID: PMC10408729.
SEQUENCE No. (e.g., 1, 2, 3, etc.); […] (e.g., Cells, Incubation, Reagent, etc.); VALUE and DESCRIPTION.
1; Cells; 5 uL; white, solid bottom 1536-well Greiner assay plate.
2; Compounds; 23 nL; Kalypsis pin tool (Wako USA) equipped with a 1536-well pin head to transfer to the assay plates.
3; Incubation; 48 hours; 37C incubation.
4; Reagent;5uL; CellTiter Glo (Promega).
5; Detector; 425V; Luminescence; Viewlux PerkinElmer.
NOTES (numbers refer to Sequence numbers above)
1. The cell-based screening methods employed in this study were like those previously published. Briefly, the corresponding myeloma cell lines were screened in 1,536-well plates with 500 cells, 5-uL per well for inhibition of cell viability (assessed by measuring ATP levels with CellTiterGlo).
2. NCATS MIPE 4.0 library of approved and investigational drugs were added using the Kalypsis pin tool. Wells treated with DMSO only for 100% viability and media only for 0% viability were used as controls.
3. The assay plates were covered and incubated for 48 hours in a 37C, 5% CO2 incubator with controlled humidity.
4. After 48 hours, CellTilter-GloTM luminescent substrate mix (Promega) reagent was added to the assay plate and plates we incubated for 5 min at room temperature.
5. Signal was measured as median relative luminescence units on a ViewLux (PerkinElmer) multiplate reader.
[1] Heske CM, Davis MI, Baumgart JT, Wilson K, Gormally MV, Chen L, Zhang X, Ceribelli M, Duveau DY, Guha R, Ferrer M, Arnaldez FI, Ji J, Tran HL, Zhang Y, Mendoza A, Helman LJ, Thomas CJ. Matrix Screen Identifies Synergistic Combination of PARP Inhibitors and Nicotinamide Phosphoribosyltransferase (NAMPT) Inhibitors in Ewing Sarcoma. Clin Cancer Res. 2017 Dec 1;23(23):7301-7311. doi: 10.1158/1078-0432.CCR-17-1121. Epub 2017 Sep 12. PMID: 28899971; PMCID: PMC6636827.
Regarding `CN(C)CC=CC(=O)Nc1cc2c(Nc3ccc(F)c(Cl)c3)ncnc2cc1O[C@H]1CCOC1`, the Potency is 6.62 µM (active).
Consider `O=c1[nH]nc(Sc2ncc([N+](=O)[O-])s2)n1-c1ccc2c(c1)OCCO2`, for which the Potency was 4.18 µM (active).
For the molecule `O=C(C=Cc1c(C(=O)O)[nH]c2cc(Cl)cc(Cl)c12)Nc1ccccc1`, the viability – broadly, a read-out of living cells in per cent, often relative to untreated cells – was 114%.
Regarding `COC(=O)Nc1nc2ccc(C(=O)c3ccc(F)cc3)cc2[nH]1`, the Potency was 0.469 µM (active).
With `CN(c1ncccc1CNc1nc(Nc2ccc3c(c2)CC(=O)N3)ncc1C(F)(F)F)S(C)(=O)=O`, the Potency was 14.8 µM (active).
For `C[C@]12CC[C@H](O)CC1=CCC1C2CC[C@]2(C)C(n3cnc4ccccc43)=CCC12` (stereo not given in full), the viability was 80.8%.
`Nc1nccc(Oc2ccc(NC(=O)c3c[nH]cc(-c4ccc(F)cc4)c3=O)cc2F)c1Cl`: the Potency is 23.5 µM (active).
Still for that read-out and setting: next, `CC(C)[C@H](C(=O)Nc1ccc(C(=O)NO)cc1)c1ccccc1`: 1.18 µM (active).
On the same count and under the same terms, next, `C#Cc1cccc(Nc2ncnc3cc(OC)c(OCCCCCCC(=O)NO)cc23)c1`: 0.418 µM (active); `Cc1ccc(NC(=O)C2(c3ccc4c(c3)OC(F)(F)O4)CC2)nc1-c1cccc(C(=O)O)c1`: 0.0743 µM (active).
With `COc1cc2c(NC3CCN(C(C)C)CC3)nc(C3CCCCC3)nc2cc1OCCCN1CCCC1`, the Potency is 11.8 µM (active).
The same measure, in the same setting: next, `O=C(C=Cc1cccc(S(=O)(=O)Nc2ccccc2)c1)NO`: 4.29 µM (active).
On the same count and under the same terms, next, `COc1ccc(-c2cc3c(C)nc(N)nc3n(C3CCC(OCCO)CC3)c2=O)cn1` (stereo not given): 0.0132 µM (active); `C[C@@]12O[C@@H](C[C@]1(O)CO)n1c3ccccc3c3c4c(c5c6ccccc6n2c5c31)CNC4=O`: 5.26 µM (active).
`COc1cc2c(cc1-c1c(C)noc1C)ncc1[nH]c(=O)n([C@H](C)c3ccccn3)c12`: the Potency is 0.743 µM (active).
In the case of `CCCCOc1c(C(=O)c2c(F)cc(C)cc2F)cnc2n[nH]cc12`, the Potency was 5.26 µM (active).
For the molecule `COc1ccc2c(c1)CC[C@@H](CN(C)CC(=O)O)[C@H]2c1ccccc1`, the Potency was 1.05 µM (active).
Still for that read-out and setting: next, `O=C(Nc1cc(C(F)(F)F)cc(C(F)(F)F)c1)c1cc(Cl)ccc1O`: 0.833 µM (active).
With `COc1cc2ncn(-c3cc(OCc4ccccc4C(F)(F)F)c(C(N)=O)s3)c2cc1OC`, the Potency is 0.166 µM (active).
On the same count and under the same terms, next, `CCC[C@H](NC(=O)C(C#N)=Cc1cccc(Br)n1)c1ccccc1`: 2.96 µM (active).
For the molecule `CC1COC2(CCN(c3nc(=O)c4cc(C(F)(F)F)cc([N+](=O)[O-])c4s3)CC2)O1` (stereo not given), the viability was 134%.
As to `Nc1ncnc2c1c(-c1cnc3[nH]ccc3c1)nn2C1CCCC1`, the Potency was 4.69 µM (active).
In the case of `CCCCN1CCC(CNC(=O)c2c3n(c4ccccc24)CCCO3)CC1`, the Potency is 16.6 µM (active).
Consider `Cc1c(C)n(Cc2ccc(-c3ccccc3C(=O)O)cc2)c2ccc(C(=O)N[C@@H](C)c3ccc([N+](=O)[O-])cc3)cc12`, for which the viability was 123%.
Turning to `CC(C)c1cc(C(=O)N2Cc3ccc(CN4CCN(C)CC4)cc3C2)c(O)cc1O`, the Potency was 0.418 µM (active).
As for `CNC(=O)c1ccc(-c2cnc3ncc(Cc4ccc5ncccc5c4)n3n2)cc1F`, the viability is 133%.
As for `COc1cc(C)c(Sc2cnc(NC(=O)c3ccc(CNC(C)C(C)C)cc3)s2)cc1C(=O)N1CCN(C(C)=O)CC1` (stereo not given), the Potency was 18.7 µM (active).
Take `CC(C)C[C@H](NC(=O)CNC(=O)c1cc(Cl)ccc1Cl)B(O)O`: the Potency was 0.296 µM (active).
For the molecule `Nc1ccn([C@@H]2CS[C@H](CO)O2)c(=O)n1`, the viability was 127%.
Turning to `CCCCCCCCCC(=O)N[C@@H](Cc1c[nH]c2ccccc12)C(=O)N[C@H](CC(N)=O)C(=O)N[C@@H](CC(=O)O)C(=O)N[C@@H]1C(=O)NCC(=O)N[C@@H](CCCN)C(=O)N[C@@H](CC(=O)O)C(=O)N[C@H](C)C(=O)N[C@@H](CC(=O)O)C(=O)NCC(=O)N[C@H](CO)C(=O)N[C@@H]([C@@H](C)CC(=O)O)C(=O)N[C@@H](CC(=O)c2ccccc2N)C(=O)O[C@@H]1C`, the viability was 145%.
In the case of `CN1CCN(c2ccc3nc(-c4c(N)c5c(F)cccc5[nH]c4=O)[nH]c3c2)CC1`, the Potency was 18.7 µM (active).
On to `CC(C)c1ccc(Cn2ccc3c4c(N)nc(NC5CC5)nc4ccc32)cc1`, for which the Potency is 11.8 µM (active).
On the same count and under the same terms, for `Cc1coc2c1C(=O)C(=O)c1c-2ccc2c1CCCC2(C)C` the value was 18.7 µM (active).
Still for that read-out and setting: for `COc1cc2c(Oc3ccc(NC(=O)C4(C(=O)Nc5ccc(F)cc5)CC4)cc3F)ccnc2cc1OCCCN1CCOCC1` the value was 20.9 µM (active); for `CC(C)c1ccccc1Cc1cc(C(=O)Nc2ccc(S(=O)(=O)c3ccccc3C(C)(C)C)cc2)c(O)c(O)c1O`, 13.2 µM (active).
The same measure, in the same setting: for `O=C(NC1CCNCC1)c1[nH]ncc1NC(=O)c1c(Cl)cccc1Cl` the value was 0.526 µM (active); for `Cc1cc(CN2CCN(c3c(Br)cnc4nc(-c5ccc(N6CCN(C)CC6)cc5)[nH]c34)CC2)no1`, 10.5 µM (active).
As to `C1Cc2[nH]nc(-c3nn[nH]n3)c2C1`, the viability was 115%.
For the molecule `COc1ccc(CC2SC(=O)NC2=O)cc1C(=O)NCc1ccc(C(F)(F)F)cc1` (stereo not given), the viability is 115%.
With `OCc1ccc(-c2ccc(-c3ccc(CO)s3)o2)s1`, the Potency was 20.9 µM (active).
